Assay results published in article PMC4336329 (PLoS ONE, 2015).
About 14,000 (4.5%) of roughly 310,000 compounds showed an effect of 50% or more. Effects have a minus sign here. Only a selection was taken, and strong results are over-represented in it overall.

The molecules below were run against human ether-à-go-go-related gene (hERG) potassium channel (human, UniProt Q12809) (assay: primary screen, population patch clamp on CHO cells stably expressing hERG; higher = less effect of the substance).
Chain of human ether-à-go-go-related gene (hERG) potassium channel (Q12809 whole entry, looked up): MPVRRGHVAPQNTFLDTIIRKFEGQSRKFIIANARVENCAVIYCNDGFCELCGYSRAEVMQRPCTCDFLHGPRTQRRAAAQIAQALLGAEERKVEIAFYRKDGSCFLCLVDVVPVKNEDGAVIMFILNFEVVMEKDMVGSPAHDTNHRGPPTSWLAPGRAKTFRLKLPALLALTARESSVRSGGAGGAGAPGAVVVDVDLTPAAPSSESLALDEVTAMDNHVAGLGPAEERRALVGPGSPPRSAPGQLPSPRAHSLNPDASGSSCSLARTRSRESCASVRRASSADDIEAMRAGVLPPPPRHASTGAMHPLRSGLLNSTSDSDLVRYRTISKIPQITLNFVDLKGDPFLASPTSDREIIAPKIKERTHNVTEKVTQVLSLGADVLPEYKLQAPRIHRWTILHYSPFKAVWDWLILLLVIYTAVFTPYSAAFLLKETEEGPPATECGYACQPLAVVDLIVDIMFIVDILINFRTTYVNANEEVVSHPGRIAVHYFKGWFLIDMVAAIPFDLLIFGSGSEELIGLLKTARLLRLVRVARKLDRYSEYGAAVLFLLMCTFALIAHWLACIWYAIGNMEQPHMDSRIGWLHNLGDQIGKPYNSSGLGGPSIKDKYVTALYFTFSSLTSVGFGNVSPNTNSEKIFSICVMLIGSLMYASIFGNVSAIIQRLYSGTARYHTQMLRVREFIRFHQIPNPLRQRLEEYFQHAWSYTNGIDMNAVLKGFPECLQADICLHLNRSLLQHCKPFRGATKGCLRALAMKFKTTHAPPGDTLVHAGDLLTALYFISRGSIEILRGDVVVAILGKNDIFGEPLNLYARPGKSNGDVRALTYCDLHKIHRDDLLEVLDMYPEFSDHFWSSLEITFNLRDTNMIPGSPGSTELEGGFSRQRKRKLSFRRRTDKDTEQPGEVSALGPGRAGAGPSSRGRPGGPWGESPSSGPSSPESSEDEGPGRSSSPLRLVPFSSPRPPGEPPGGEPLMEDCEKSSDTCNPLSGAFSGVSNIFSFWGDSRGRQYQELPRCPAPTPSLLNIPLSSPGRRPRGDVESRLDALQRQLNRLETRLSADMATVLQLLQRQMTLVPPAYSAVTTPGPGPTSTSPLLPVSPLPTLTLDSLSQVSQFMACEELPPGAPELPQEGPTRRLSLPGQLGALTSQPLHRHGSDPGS
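Further: peak tail current of the secondary pulse compared with the same well before compound.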

SMILES | hERG current change (%, negative = inhibition) at 10uM
Cc1ccc(NC(=O)Cn2nc(C(=O)Nc3ccc(C)cc3)ccc2=O)cc1 | 10.8%
CCc1cccc(NC(=O)CCc2c(C)nn(-c3ccc(N4CCOCC4)nn3)c2C)c1 | -51.4%
COC(=O)c1ccc(/C=C/C(=O)O)cc1 | 11.9%
CCN(CC)c1ccc(/C=C2\NC(=O)NC2=O)cc1 | 19.5%
C=CCOc1ccccc1CNCCc1ccc(S(N)(=O)=O)cc1.Cl | -37.2%
CCCC(=O)OC(C(=O)Nc1cc(C(F)(F)F)ccc1Cl)c1ccccc1 (stereo not shown) | -9.58%
COc1ccc2oc(C(=O)N(C)CCOc3ccccc3)c(C)c2c1 | -28.9%
Cc1cc(C)n2nc(SCC(=O)c3cc(C)n(-c4cc(C)on4)c3C)nc2n1 | -67.5%
CC1CC(C)CN(CCOc2cccc(Cl)c2Cl)C1.O=C(O)C(=O)O (stereo not shown) | -35.9%
Cn1c(SCC(=O)Nc2ccc(F)cc2)nnc1-c1cccnc1 | -11.5%
CCOC(=O)CCc1c(C(=O)OCC)[nH]c(CC)c1C(=O)OCc1ccccc1 | -17.2%
COc1ccc(NC(=O)COC(=O)c2c3c(nc4ccccc24)CCCC3)cc1Cl | 9.73%
Br.COc1ccccc1OCC(=O)NN1Cc2ccccc2C1=N | 1.99%
CCOCCCNC(=S)N1C2CCC1CC(NC(=O)Nc1ccc(C(=O)OCC)cc1)C2 (stereo not shown) | 13.7%
COc1ccccc1C(=O)NCc1ccco1 | 9.61%
CC1=C(C(=O)Nc2ccccc2)C(c2ccc(O)cc2)N2C(=O)CSC2=N1 (stereo not shown) | 3.47%
O=C(OCc1nnc(-c2ccccc2)o1)C1CC(=O)N(c2ccccc2)C1 (stereo not shown) | -21.5%
CCOC(=O)c1c(NC(C)=O)sc2c(OCC(O)CNC(C)(C)C)c(Br)ccc12 (stereo not shown) | -11.8%
O=C(O)c1ccc(NS(=O)(=O)c2ccc3c(c2)OCCCO3)cc1 | 4.23%
Cc1ccc2nc(C)cc(N/N=C/c3cccc(O)c3)c2c1 | 12.4%
COc1ccc(NCc2nnc(SCC(=O)Nc3nc(-c4ccccc4)cs3)n2-c2ccccc2)cc1 | 13%
Cc1cccc(COc2ccc(/C=N/NC(=O)c3nnn(-c4nonc4N)c3C)cc2)c1 | 15.3%

SMILES | hERG current change (%, negative = inhibition) at 10uM
COc1ccc(C(=O)C2CCCN(Cc3ccon3)C2)cc1OC (stereo not shown) | 11.2%
OC(CNCCCCNCC(O)C(F)(F)F)C(F)(F)F (stereo not shown) | 19.8%
COc1ccccc1C(=O)Nc1ccnn1C1CCN(Cc2cnn(C)c2C)CC1 | -63.7%
COc1cc(Cn2nnc3ccccc32)cc(Br)c1O | 3%
CS(=O)(=O)N1CCN(C(=O)c2cc3ccccc3oc2=O)CC1 | -0.0734%
CCCCCCn1c(O)c(C=NC2CCN(Cc3ccccc3)CC2)c(=O)[nH]c1=O | -65.7%
CCN(CC)c1ccc(CN2CC=C(c3ccc(F)cc3)CC2)cc1 | -78.4%
COCCNC(=O)CCn1nc(-c2ccc(C)cc2)ccc1=O | -34.4%
N#CCCN(Cc1cccnc1)C(=O)Nc1ccc(Cl)c(Cl)c1 | -26%
CN(C)Cc1nc2c(c(=O)[nH]1)C1(CCCCC1)Cc1ccccc1-2 | -11.7%
O=C(CSc1ccc2nnc(-c3cccnc3)n2n1)NCc1ccc2c(c1)OCO2 | -53.3%
Cc1ccc(CN2CCCC(C(=O)c3ccc4c(c3)OCO4)C2)cc1C (stereo not shown) | -64.6%
Cc1ncc(CN2CCC(CO)(Cc3ccccc3)CC2)s1 | -7%
CC(C)CCN1CCN(Cc2cc(F)ccc2-n2cccn2)CC1CCO (stereo not shown) | -25.8%
CC(=O)c1c(N2CCOCC2)nc(=S)n(-c2ccc([N+](=O)[O-])cc2)c1C | -46.2%
COc1ccc(CCNC(=O)c2cc(=O)n(C)c(=O)n2C)cc1OC | -0.242%
O=C(NCCO)N1c2ccccc2Sc2ccccc21 | 5.99%
Cc1ccc(Cn2c(SCC(=O)N(C)C3CCS(=O)(=O)C3)nc3ccccc3c2=O)cc1 (stereo not shown) | -60.8%
COc1ccc(C)cc1Nc1c2c(nc3ccccc13)CCC2 | -56.7%
Cc1ccc(-c2noc(CSc3nnc(-c4ccncc4)n3-c3ccc(F)cc3)n2)cc1 | -10.3%
CN(Cc1nc2ccccc2c(=O)[nH]1)C(=O)COc1ccccc1Cc1ccccc1 | -43.3%
Cc1ccc(C(=O)NCCn2cc(SCC(=O)Nc3nnc(C)s3)c3ccccc32)cc1 | -3.05%

SMILES | hERG current change (%, negative = inhibition) at 10uM
CCC(=O)C(C#N)(c1ccc(OC)c(OC)c1)C(C)C (stereo not shown) | -7.65%
Cc1nc2cc(C(=O)O)ccc2s1 | 5.41%
Cc1ccc(C(=O)N2CCCC(C(=O)Nc3cccc(-c4ccc(F)cc4)c3)C2)cn1 (stereo not shown) | -29.1%
O=C(NCCc1csc(-c2ccccc2)n1)c1ccccc1F | -49.5%
CSc1ccccc1OCc1cc(C(=O)NCC(C)(C)N2CCOCC2)no1 | -93%
CCC1C(=O)NCCN1C(=O)c1cccc(OC2CCN(S(=O)(=O)N(C)C)CC2)c1 (stereo not shown) | 14%
COC(=O)C(NC(=O)c1ccccc1Cl)(Nc1ncc(S(=O)(=O)c2ccc([N+](=O)[O-])cc2)s1)C(F)(F)F (stereo not shown) | -32.8%
O=C(CCN1CCOCC1)Nc1c(-c2ccccc2)c2cc(Br)ccc2[nH]c1=O | -11.9%
CCc1ccc(C(=O)c2cnc3ccc(OC)cc3c2N2CCN(CC)CC2)cc1 | -67.7%
Cc1ccc(NC(=O)N(Cc2cccnc2)Cc2ccco2)cc1C | -27.2%
O=C1C2CCCCN2C(=O)N1CCCCN1CCN(c2cccc(Br)c2)CC1 (stereo not shown) | -61.4%
COC(=O)C1=C(C)C(c2ccc(OC)cc2OC)NC(=O)N1 (stereo not shown) | 13.1%
O=C(C[n+]1cnn(CC(=O)c2ccc(Cl)cc2Cl)c1)c1ccc([N+](=O)[O-])cc1.[Br-] | -73.3%
CC(=O)Nc1ccccc1NC(=O)COc1cccc2ccccc12 | 18.9%
COc1ccc(-n2c(-c3ccco3)nc3c(cnn3-c3ccc(C)cc3)c2=O)cc1 | 1.88%
CCN[C@H]1CN(CCCOC)S(=O)(=O)c2sc(S(N)(=O)=O)cc21 | 2.51%
Cn1c(=O)c2c(nc(CN3CCN(C(=O)c4ccco4)CC3)n2Cc2ccccc2)n(C)c1=O | -40.7%
Cc1cc(CN(C)Cc2ccc(OCC(O)CN(C)Cc3ccccc3)cc2)on1 (stereo not shown) | -4.84%
O=C(Nc1ccc(N2CCN(C(=O)c3ccccc3)CC2)c(Cl)c1)c1cccnc1 | -31.2%
O=C(NCC1CCCO1)c1c(O)c2cccc3c2n(c1=O)CC3 (stereo not shown) | 10.4%
CCOC(=O)CSc1nc2ccccc2c(=O)n1CC | -14.6%
O=C(O)CC(SCC(=O)Nc1ccccc1)C(=O)O (stereo not shown) | 23%

SMILES | hERG current change (%, negative = inhibition) at 10uM
CCN(CC)S(=O)(=O)c1cccc(C(=O)OC2CC(C)OC2=O)c1 (stereo not shown) | 12.7%
N#Cc1ccccc1Sc1ccccc1C(=O)Nc1ccc2ccccc2c1 | 15.8%
O=C1CC2(CCN(C(=O)c3cccc(Cl)c3)CC2)Oc2ccccc21 | -78.5%
O=C(/C=C/c1ccc(F)cc1)NCCNC(=O)/C=C/c1ccc(F)cc1 | 35.7%
COc1ccc(C(=O)Nc2ccc(C(=O)NCCc3ccc(OC)c(OC)c3)cc2)cc1 | 30.5%
O=C(C1CCCN(c2ncnc3c2nc2n3CCCCC2)C1)N1CCN(c2ccccc2F)CC1 (stereo not shown) | -72%
COc1ccc(NC(=O)CN(C)C(=O)c2ccc(=O)[nH]c2)cc1 | 21.7%
S=C(Nc1ccc(Cl)cc1Cl)NC1CCN(Cc2ccccc2)CC1 | -2.76%
O=S(=O)(Nc1ccc2nc(-c3ccco3)[nH]c2c1)c1ccccc1 | -58.4%
O=C(c1oc2ccccc2c1CSCc1ccccc1)N1CCN(c2ncccn2)CC1 | 1.59%
COc1ccc(C(=O)N2CCC(n3nccc3NC(=O)C3CC3)CC2)cc1F | -26.8%
Cc1cc(Cl)ccc1OCC(=O)NNC(=O)c1ccco1 | 8.38%
O=C(NCCN1CCOCC1)/C(=C\c1ccccc1F)NC(=O)c1ccccc1 | -26.5%
CCOc1ccc(-n2c(SCC(=O)Nc3cc(C(=O)O)ccc3Cl)nc3ccccc3c2=O)cc1 | 28.8%
Cn1c(SCC(=O)Nc2cccc(F)c2)nnc1-c1cccnc1 | -33.1%
CCCCN(C)C(=S)Nc1ccc(Oc2ccccc2)cc1 | -2.38%
Cc1cc([N+](=O)[O-])nn1CCCC(=O)N1CCN(c2ccccc2)CC1 | -21.4%
CC(=O)N1CCN(CCN2C(C)=CC(=C(C#N)C#N)C=C2C)CC1 | -3.8%
CC(=O)c1ccc(C(=O)N2CCC(CO)(Cc3cccc(C(F)(F)F)c3)CC2)cc1 | -74.6%
